Most compounds without a hit are left out; they make up all but 2.1% or so of the library.
FUS yeast rescue: FUS proteinopathy suppression in yeast; S. cerevisiae FUS-expressing, growth rescue, OD600, 24 h; Potency, µM (top dose mostly 76.6 µM), usual class: activators; hit rate 0.24% among 390,000; AID 1347120; also: nearly all actives have a fitted effect of over 55% in size
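Absorbance at 600 nm, taken 24hr after compound addition, measured rescue of FUS-yeast growth at 30C. Induction used 2% galactose with seeding at OD 0.005. Controls: CP55940 from 92uM final, DMSO only.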
TDP-43 yeast inh: rescues yeast growth from TDP-43 toxicity; TDP-43 expressing yeast growth rescue, BacTiter-Glo, 24 h; Potency, µM (highest dose often 46.1 µM), hits mostly activators; hit rate 1.8% among 410,000; also: nearly all actives have a fitted effect of over 50% in size
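Luminescence from BacTiter-Glo reports growth of TDP-43-expressing yeast after 24 hr at 30 deg C with compound. Cells were raffinose-pregrown to mid-log, then seeded in galactose medium at OD600=0.02.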
Abeta yeast res: A-beta toxicity reversal in yeast; yeast expressing A-beta42, growth rescue, OD600, 48 h; response scale: 0% DMSO, 100% iron-clioquinol control; hit rate 0.063% among 410,000; Potency, µM (doses to about 46.1 µM), usual class: activators; AID 1347071; also: nearly all actives have a fitted effect of over 55% in size
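Growth rescue measured by 600 nm absorbance after 48 h yeast culture at 30 C with compound. Values normalized between DMSO and an equimolar ferric chloride plus clioquinol control.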
aSyn rescue: alpha-synuclein toxicity inhibition in yeast. Yeast expressing alpha-synuclein, growth rescue, BacTiter-Glo, 24 h. AID 652106. hit rate 0.14% among 370,000. Potency, µM (titrated, usually from 46.1 µM), actives largely listed as activators; also: nearly all actives have a fitted effect of over 65% in size
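Rescue of yeast growth: cells expressing toxic alpha-synuclein, induced in galactose at OD600 0.02, incubated with compound 24 h at 30 C. ATP luminescence quantified growth; inhibitors of toxicity appear as activators.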
Large screens that a line does not name were inactive. Calls follow the shape of the dose curve; as a rule, active = well fitted curve in the direction sought with a large enough effect; inconclusive = small, poorly fitted or top-dose-only effect, or another doubt; inactive = no such curve, though single readings can be large; an effect the other way counts as inactive or inconclusive.

CCOc1ccc(N2C(=O)c3[nH]nc(-c4ccc(OC)cc4)c3C2c2cccs2)cc1 (configuration not stated)	none (no result: aSyn rescue)
CCC(C(=O)NC1CCCCC1)n1nc(C)c2sc3ccccc3c2c1=O (configuration not stated)	TDP-43 yeast inh inconclusive (no result: aSyn rescue)
N/C(=N\OC(=O)c1ccccc1Cl)c1cccc([N+](=O)[O-])c1	TDP-43 yeast inh 11.2µM
C=CCOc1ccc2c(OC)c3ccoc3nc2c1OC	TDP-43 yeast inh 11.2µM
CCOC(=O)c1c(NC(=O)c2nn(CC)cc2Br)sc(C)c1C	none
Clc1cccc(CNc2ccn3nc(-c4cccc(Cl)c4)cc3n2)c1	TDP-43 yeast inh 11µM, Abeta yeast res inconclusive
CC(C)(C)c1ccc(C(=O)C[n+]2ccccc2Cl)cc1	none (no result: FUS yeast rescue, TDP-43 yeast inh, Abeta yeast res)
COc1ccc(S(=O)(=O)NCCc2csc(-c3ccc(F)cc3)n2)cc1	TDP-43 yeast inh 16µM (no result: aSyn rescue)
O=C1C=C(c2ccc3c(c2)OCO3)C[C@@H](c2ccc(F)cc2)C1	TDP-43 yeast inh inconclusive
CCOC(=O)N1C(=O)C[C@](Sc2ccc(OC)cc2)(C(=O)N2CCN(C(C)=O)CC2)[C@H]1c1ccc(OC)cc1	none (no result: TDP-43 yeast inh, Abeta yeast res, aSyn rescue)
CCOc1cc(-c2nc3ccccc3s2)ccc1O	TDP-43 yeast inh 13µM
COc1ccc(NC(=O)CCS(=O)(=O)c2nc(-c3ccc4c(c3)OCO4)cc(C(F)(F)F)n2)cc1	TDP-43 yeast inh inconclusive (no result: aSyn rescue)
Oc1ccc(/C=N/Nc2ccc(C(F)(F)F)cn2)cc1	TDP-43 yeast inh 10µM, Abeta yeast res inconclusive
CCN=c1scc(C)n1/N=C/c1cc(Br)c(O)c(Br)c1	TDP-43 yeast inh 3.16µM
COC(=O)c1cc(S(=O)(=O)N2CCN(c3cccc(C)c3)C(C)C2)c[nH]1 (configuration not stated)	none
CCC1CCc2c(sc(NC(=O)c3ccco3)c2C(N)=O)C1 (configuration not stated)	TDP-43 yeast inh 13µM
C=C1C=C(C(F)F)n2ncc(C(=O)NCc3ccc(OC)c(OC)c3)c2N1	none (no result: FUS yeast rescue, TDP-43 yeast inh, Abeta yeast res)
CSCCCNc1nc(C)nc2c1nnn2Cc1ccccc1	none (no result: TDP-43 yeast inh, Abeta yeast res, aSyn rescue)
CC1(C)CC(=O)C(Sc2ccc(Br)cc2)=C(O)C1	TDP-43 yeast inh 13µM
Cc1nc(-n2[nH]c3c(c2=O)CCCC3)[nH]c(=O)c1Cc1ccccc1	FUS yeast rescue inconclusive, TDP-43 yeast inh 10µM, Abeta yeast res inconclusive, aSyn rescue inconclusive
CC(=O)Nc1cccc(-c2cc(C(C)=O)c3n(c2=O)CCC3)c1	none (no result: TDP-43 yeast inh, Abeta yeast res, aSyn rescue)
O=C1CC(SCc2nc3ccccc3[nH]2)C(=O)N1c1ccc(F)c(Cl)c1 (configuration not stated)	TDP-43 yeast inh 13µM (no result: aSyn rescue)
O=S1(=O)c2ccc(Br)cc2OC[C@@H](Cc2ccccc2)N1Cc1cn(Cc2ccc(C(F)(F)F)cc2)nn1	none (no result: TDP-43 yeast inh, Abeta yeast res, aSyn rescue)
O=C(O)c1cc2c(s1)-c1ccccc1OC2	TDP-43 yeast inh 32µM
Cc1ccc(CS(=O)(=O)c2cn(CC(=O)N(C)c3ccccc3)c3ccccc23)cc1	FUS yeast rescue 31.6µM (no result: aSyn rescue)
CCc1ccc(-n2ncc(Cl)c(Oc3ccc(OC)cc3)c2=O)cc1	none (no result: TDP-43 yeast inh, Abeta yeast res, aSyn rescue)
COc1cccc(N2CCN(c3ncnc4c3nc3n4CCCCC3)CC2)c1	FUS yeast rescue inconclusive, TDP-43 yeast inh 18µM (no result: aSyn rescue)
Cc1cc2ncn(-c3ncnc4scc(-c5ccccc5)c34)c2cc1C	TDP-43 yeast inh 8.91µM (no result: FUS yeast rescue)
FC(F)(F)c1cccc(N2CCN(c3ncnc4c3nc3n4CCCC3)CC2)c1	TDP-43 yeast inh 16µM (no result: aSyn rescue)
CC(C)CCNC(=O)CN1C(=O)c2cccnc2Oc2ccccc21	none (no result: aSyn rescue)
N#Cc1cnc(SCC(=O)c2ccccc2)nc1N	none
COc1cc(C(=O)NCC(=O)OCC(=O)c2cccc3ccccc23)cc(OC)c1OC	FUS yeast rescue 13µM
Cc1cc(Nc2ccccc2)n(-c2nc3ccccc3[nH]2)n1	TDP-43 yeast inh 16µM
COc1ccc(NC(=O)C2Cc3c(-c4cccc(C(C)=O)c4)ccnc3O2)cc1 (configuration not stated)	TDP-43 yeast inh 22µM
COc1ccccc1N1CCN(S(=O)(=O)c2ccc(-c3ccno3)cc2OC)CC1	TDP-43 yeast inh 13µM (no result: aSyn rescue)
Nn1c(SCc2ccc([N+](=O)[O-])cc2)nnc1-c1n[nH]c2c1CCC2	none (no result: TDP-43 yeast inh, Abeta yeast res, aSyn rescue)
COc1ccc(NC(=O)Nc2ccc(OCc3ccccc3)cc2)cn1	none
O=C(CSc1nnc(-c2ccc(Cl)cc2)n1Cc1ccco1)Nc1ccc(S(=O)(=O)Nc2nccs2)cc1	none (no result: TDP-43 yeast inh, Abeta yeast res, aSyn rescue)
C[C@@H](/C=C/C(=O)OC(C)(C)C)Sc1ccc(C(C)(C)C)cc1	none (no result: TDP-43 yeast inh, Abeta yeast res, aSyn rescue)
COc1ccccc1C(=O)NC1CCCCCCC1	TDP-43 yeast inh 18µM
CCC(=O)N1N=C(c2ccc(C)o2)CC1c1ccc(OC)cc1 (configuration not stated)	none
CC(C)NC(=O)COC(=O)c1ccccc1OCC(=O)Nc1ccc(Br)cc1	none (no result: FUS yeast rescue, TDP-43 yeast inh, Abeta yeast res)
O=C(COc1ccccc1)NNC(=O)c1ccc(Cl)cc1	none
Cc1nn(Cc2ccc(C(=O)Nc3ccccc3C(F)(F)F)o2)c(C)c1Br	TDP-43 yeast inh 13µM (no result: aSyn rescue)
CCS(=O)(=O)N1Cc2ccccc2CC1C(=O)Nc1nnc(SCc2c(Cl)cccc2Cl)s1 (configuration not stated)	none (no result: FUS yeast rescue)
Cn1nc(-c2ccccc2)c(C(=O)Nc2ccc(Cl)cc2)c1Cl	TDP-43 yeast inh 3.2µM
O=C(Nc1nc2cc3c(cc2s1)OCCO3)C1CCCCC1	TDP-43 yeast inh 25.1µM
CC(=O)N(C(C)=O)N1C(=O)C2C3c4ccccc4C(c4ccccc43)C2C1=O (configuration not stated)	TDP-43 yeast inh 22µM
O=C(c1cc2c(=O)n3ccccc3nc2s1)N1CCN(c2cccc(Cl)c2)CC1	FUS yeast rescue inconclusive, TDP-43 yeast inh inconclusive
CCOc1cc(CNC(=O)c2ccc3nc(C(C)C)oc3c2)cc(OCC)c1OCC	none (no result: aSyn rescue)
CC(=O)N1CCc2c(sc3c2c(=O)n(CCc2ccccc2)c(=O)n3Cc2ccccc2C)C1	FUS yeast rescue inconclusive, TDP-43 yeast inh 35µM (no result: aSyn rescue)
CC1=C(C(=O)N(C(C)C)C(C)C)CC(CC(=O)NCc2cccc3ccccc23)C(=O)N1Cc1ccc(F)cc1 (configuration not stated)	FUS yeast rescue 18µM, aSyn rescue inconclusive
C#CCOC(=O)c1cc(Cl)c(=O)n(Cc2ccc(Cl)cc2Cl)c1	TDP-43 yeast inh 20µM
CCN=c1scc(-c2ccco2)n1/N=C/c1ccc(O)cc1	FUS yeast rescue inconclusive, TDP-43 yeast inh 17.8µM
O=C1CCCCCN1Sc1ccccc1	TDP-43 yeast inh 16µM, Abeta yeast res inconclusive
CCn1cc(Br)c(C(=O)Nc2ccc(F)c(Cl)c2)n1	TDP-43 yeast inh 11µM
CCc1nnc(NC(=O)[C@@H](NC(=O)c2ccc(OC)cc2)C(C)C)s1	none
NC(=O)C1CCN(c2nc(-c3ccc4c(c3)OCCCO4)cs2)CC1	FUS yeast rescue 25µM (no result: TDP-43 yeast inh, Abeta yeast res, aSyn rescue)
COc1cc(C(Nc2ccc3c(c2)OCO3)C(=O)NC2CCCCC2)cc(OC)c1OC (configuration not stated)	FUS yeast rescue 17.8µM
